Shown are actives, neighbours in structure and some others; about 2.9% of the full set was active somewhere.
SNCA expr inh: inhibitors of alpha-synuclein (SNCA) gene expression | HEK-293 SNCA-luciferase knock-in, luminescence, 24 h | Potency, µM (highest dose often 57.2 µM), usual class: inhibitors | 140,000 compounds, 0.17% hits; note: nearly all actives have a fitted effect of over 45% in size
SNCA viab count: cell viability loss counter-screen | HEK-293-SNCA-luc viability, GF-AFC fluorescence, 24 h | Potency, µM (highest dose often 57.1 µM), actives largely listed as cytotoxic | 150,000 compounds, 0.12% hits; note: nearly all actives have a fitted effect of over 30% in size
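Cytotoxicity counterscreen: after 24 h compound treatment of genome-edited SNCA-luciferase HEK-293 cells, live-cell protease substrate GF-AFC read by fluorescence after 30 min; activity scaled between DMSO (0%) and medium-only (-100%), curves Hill-fitted.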
KDM5B inhibitor: inhibitors of human KDM5B histone demethylase | Q9UGL1 | KDM5B demethylase, FDH-coupled NADH fluorescence (FDH is formaldehyde dehydrogenase) | Potency, µM (titrated, usually from 57.7 µM), usual class: inhibitors | 220,000 compounds, 2.6% hits | AID 1347165; note: nearly all actives have a fitted effect of over 70% in size
Target sequence (Q9UGL1 whole entry, looked up): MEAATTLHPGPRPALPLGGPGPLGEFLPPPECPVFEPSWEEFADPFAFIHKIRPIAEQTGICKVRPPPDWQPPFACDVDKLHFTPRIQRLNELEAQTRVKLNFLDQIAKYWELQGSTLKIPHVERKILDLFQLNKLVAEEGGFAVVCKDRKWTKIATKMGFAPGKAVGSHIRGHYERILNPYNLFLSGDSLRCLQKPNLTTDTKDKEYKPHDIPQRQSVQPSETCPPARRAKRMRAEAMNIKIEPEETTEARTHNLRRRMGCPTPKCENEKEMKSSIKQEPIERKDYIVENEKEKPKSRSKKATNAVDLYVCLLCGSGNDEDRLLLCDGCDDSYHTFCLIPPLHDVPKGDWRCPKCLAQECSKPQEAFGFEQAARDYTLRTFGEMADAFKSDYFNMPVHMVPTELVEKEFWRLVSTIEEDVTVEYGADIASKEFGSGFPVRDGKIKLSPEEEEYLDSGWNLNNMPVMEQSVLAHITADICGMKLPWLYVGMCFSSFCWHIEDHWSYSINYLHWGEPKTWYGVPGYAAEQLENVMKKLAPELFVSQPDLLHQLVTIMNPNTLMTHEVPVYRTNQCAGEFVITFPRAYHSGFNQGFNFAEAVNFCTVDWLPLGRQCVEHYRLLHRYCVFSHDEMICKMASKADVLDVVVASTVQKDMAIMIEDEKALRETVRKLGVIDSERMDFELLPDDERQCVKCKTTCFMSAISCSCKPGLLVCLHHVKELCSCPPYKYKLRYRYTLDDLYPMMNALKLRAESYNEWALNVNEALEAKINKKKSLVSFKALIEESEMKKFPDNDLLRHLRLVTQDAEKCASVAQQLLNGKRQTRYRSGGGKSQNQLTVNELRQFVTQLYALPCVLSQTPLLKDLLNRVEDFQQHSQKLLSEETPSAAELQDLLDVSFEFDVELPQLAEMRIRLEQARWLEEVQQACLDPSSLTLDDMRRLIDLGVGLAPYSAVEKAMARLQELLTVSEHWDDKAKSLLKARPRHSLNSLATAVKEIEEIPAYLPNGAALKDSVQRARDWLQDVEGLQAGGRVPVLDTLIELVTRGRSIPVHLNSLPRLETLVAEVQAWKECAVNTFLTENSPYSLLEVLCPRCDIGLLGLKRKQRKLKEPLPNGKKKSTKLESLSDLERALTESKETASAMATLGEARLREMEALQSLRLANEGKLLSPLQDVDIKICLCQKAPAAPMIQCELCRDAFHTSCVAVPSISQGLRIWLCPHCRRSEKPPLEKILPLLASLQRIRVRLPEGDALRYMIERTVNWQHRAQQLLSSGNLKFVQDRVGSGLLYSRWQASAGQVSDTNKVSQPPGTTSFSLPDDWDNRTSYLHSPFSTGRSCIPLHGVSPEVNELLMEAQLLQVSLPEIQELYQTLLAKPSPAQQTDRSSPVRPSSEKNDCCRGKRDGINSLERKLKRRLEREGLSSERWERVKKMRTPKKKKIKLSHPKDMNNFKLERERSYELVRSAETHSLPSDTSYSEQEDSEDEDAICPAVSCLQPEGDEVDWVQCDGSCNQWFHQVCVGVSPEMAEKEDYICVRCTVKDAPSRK
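Compound dilutions met 200 nM (final) KDM5BΔAP for 10 min at room temperature before substrate addition. The substrate mix held 12.5 µM H3K4me3 with cofactors 25 µM α-ketoglutarate and 50 µM Fe²⁺. NADH signal gain over 30 min defined activity.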
IP6K1 inhibitor: blocks human inositol hexakisphosphate kinase 1. IP6K1 kinase, ADP-Glo luminescence, 2 h; active compounds read low. Q92551. 140,000 compounds, 0.81% hits. activity change, % (series mostly up to about 58 µM). AID 1645851; in the data active = activity change below about -25%
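ADP-Glo luminescence measures ADP made by human IP6K1 during a 2 h RT reaction with ATP/IP6 (mix at 1.3 mM/130 uM); top library doses 57.5 and 19.1 uM final.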
Each line names hits and unclear results; the compound was inactive in the other large screens. Unless noted, calls come from the whole dose curve; as a rule, active = well fitted curve in the direction sought with a large enough effect; inconclusive = small, poorly fitted or top-dose-only effect, or another doubt; inactive = no such curve, though single readings can be large; an effect the other way counts as inactive or inconclusive.

COc1ccc(C(=O)N2CCC3(CC2)NC(=O)N(Cc2ccccc2)C3=O)c(C)c1	none
CCc1ccc(CNC(=O)C2COc3ccc(OC)cc3C2)cc1 (centres undefined)	none
CCOc1ccccc1C(=O)NC1CCN(c2cc(-c3ccc(OC)cc3)[nH]n2)C1 (centres undefined)	KDM5B inhibitor 13µM
Cc1cccc(C)c1NC(=S)NCCc1ccc(C(F)(F)F)cc1	none (no result: SNCA expr inh, SNCA viab count, IP6K1 inhibitor)
COc1ccc(-c2cc3c(cn2)CN(CCc2ccccc2)CCN3)cc1OC	SNCA viab count inconclusive, KDM5B inhibitor 35µM
C[S+](=O)([O-])c1ccc(-c2cc3c(cn2)CN(CCc2ccccc2)CCN3)cc1	KDM5B inhibitor 40µM
c1cc(CN2CCc3c(sc4ncnc(N5CCCC5)c34)C2)ccn1	SNCA viab count inconclusive, KDM5B inhibitor 25.1µM
Cc1ccc(CNc2oc(-c3ccc(S(=O)(=O)N(C)C)cc3)nc2C#N)cc1	none (no result: SNCA expr inh, SNCA viab count, IP6K1 inhibitor)
CCCCNC(=O)c1ccc2c(c1)n(Cc1cccc(OC)c1)c(=O)c1ccnn12	KDM5B inhibitor 35µM
CC(C)c1ccc(CNC(=O)C2Cn3cccc3C(=O)N2)cc1 (centres undefined)	none
COc1ccc2c(c1)CCCC2=O	none (no result: KDM5B inhibitor)
CCCCCC(=O)N1CCC(O)(c2csc(CN3CCN(c4ccccn4)CC3)n2)CC1	none
Cc1cc(C)c(CNC(=O)c2nc(-c3cncnc3)cc3c2ccn3C(C)C)c(=O)[nH]1	KDM5B inhibitor 32µM
COc1ccc(-c2cc3nc4c(c(=O)n3[nH]2)CN(C(=O)CCc2ccccc2)CC4)cc1	KDM5B inhibitor 5.62µM
COCCNC(=O)c1cc(C2CC2)nc2c1c(C1CCNCC1)nn2C	KDM5B inhibitor inconclusive
FC(F)(F)c1cccc(Nc2ncc(-c3cccnc3)c3c2OCC3)c1	KDM5B inhibitor 28µM
O=C(N[C@@H]1CN(c2ncccn2)C[C@H]1CO)c1cccc(Cl)c1	SNCA viab count inconclusive, KDM5B inhibitor inconclusive
Cc1cn2nc(C(=O)NCc3ccccc3F)cc2c(N(C)Cc2ccccc2)n1	KDM5B inhibitor 14µM
Cc1ccc(O)c(C(=O)OCC(=O)c2cccs2)c1	none (no result: SNCA expr inh, SNCA viab count, IP6K1 inhibitor)
CN1Cc2cccn2CC1CNC(=O)c1ccccc1F (centres undefined)	KDM5B inhibitor inconclusive
CSc1cccc(Nc2nc(SC)nc(-c3ccccc3)c2C#N)c1	none (no result: SNCA expr inh, SNCA viab count, IP6K1 inhibitor)
Cc1c(-c2ccc(F)cc2)[nH]c2ccc(CNCc3cnn(C)c3)cc12	KDM5B inhibitor 32µM
Cc1ccc(-c2cc3c(=O)n(CCNC(=O)c4ccc5cc[nH]c5c4)ccn3n2)cc1C	KDM5B inhibitor 35.5µM
COCCNC(=O)c1ccc2c(c1)N(C)C(CC(=O)Nc1ccc[nH]c1=O)CO2 (centres undefined)	KDM5B inhibitor 28µM
CCCc1noc(-c2cccn3c(CNC(=O)c4cccc(F)c4)nnc23)n1	KDM5B inhibitor 25.1µM
COc1cccc(CN2CCCC3(COc4ccccc4C(=O)N3)C2)c1 (centres undefined)	KDM5B inhibitor 35µM
Cc1noc(C)c1-c1cc2cc(CO)oc2c(NC2CCOCC2)n1	KDM5B inhibitor 35.5µM
Cc1ccc([S+](=O)([O-])N2CCc3nc(C4CC4)nc(-c4ccc(Cl)cc4)c3C2)cc1	SNCA expr inh inconclusive
COc1ccc(-c2noc(-c3nc(Cc4ccccc4)no3)n2)cc1OC	KDM5B inhibitor 28µM
COc1ccc(CC(=O)N2CCc3nc4cc[nH]n4c(=O)c3C2)c(Cl)c1	KDM5B inhibitor inconclusive
O=C(c1ccc(Cl)cc1)N1CC2(CCN(CC3CCCC3)C2)OCc2ccccc21 (centres undefined)	none
O=c1c2cc(-c3ccc(F)cc3)nn2ccn1CC(O)c1ccc(F)cc1 (centres undefined)	KDM5B inhibitor 20µM
O=c1cc(-c2cccnc2)oc2c(-c3ccc(O)c(F)c3)nccc12	none
CC1(C(=O)NCc2cnccn2)CCCc2cnc(NCc3ccccc3)nc21 (centres undefined)	none
COc1cc(-c2onc(C)c2C(=O)NC2Cc3ccccc3C2)cc(OC)c1OC	KDM5B inhibitor 32µM
CNC(=O)c1cc(-c2ccc(OC)c(OC)c2)cc2c1OCCN2Cc1cccnc1	KDM5B inhibitor 32µM
CC(C)Cc1ccc(C(Nc2ccc3nnnn3n2)c2cccs2)cc1 (centres undefined)	none (no result: SNCA expr inh, SNCA viab count, IP6K1 inhibitor)
COc1ccc(C)cc1NC(=O)N1CCN(C)C2(CCC(=O)N(C)CC2)C1 (centres undefined)	none
Cc1ccc(N2CCC(NC(=O)Cc3cccc(F)c3)C2=O)cc1 (centres undefined)	SNCA expr inh inconclusive
N#Cc1ccc2nc([C@H]3CCN(Cc4ccc(F)c(F)c4)C3)[nH]c2c1	SNCA expr inh inconclusive, KDM5B inhibitor inconclusive
CC(C)=CCn1c(-c2ccccc2Cl)cn2cc(C(=O)NCC(C)O)nc2c1=O (centres undefined)	none
CC(Oc1ccc(Cl)cc1)C(=O)NC(C)c1ccccc1 (centres undefined)	none (no result: SNCA expr inh, SNCA viab count, IP6K1 inhibitor)
COc1ccc2nc([C@H]3CCN(C(C)C)C3)[nH]c2c1	KDM5B inhibitor 32µM
COc1ccc(-c2ccnc3nc(C(C)C)nn23)c(F)c1	none
COC(=O)c1ccc(C(=O)OC)c(NC(=O)CSc2ccc3c(c2)OCCO3)c1	none (no result: SNCA expr inh, SNCA viab count, IP6K1 inhibitor)
CN1C(=O)C(c2ccccc2)CC12CCN(C(=O)C1CCC1)CC2 (centres undefined)	none
Cn1c2c(c3cc(F)ccc31)CN(C(=O)Nc1cccc(F)c1)CC2	KDM5B inhibitor inconclusive
O=C(Nc1cccc(Br)c1)C1CCN(S(=O)(=O)Cc2ccccc2)CC1	none (no result: SNCA expr inh, SNCA viab count, IP6K1 inhibitor)
O=C(c1ccccc1Cl)N1CCCN(c2ccc3nnc(C4CC4)n3n2)CC1	none (no result: SNCA expr inh, SNCA viab count, KDM5B inhibitor)
COc1cccc(-c2ncc(CNC(=O)[C@H]3CC[C@@H](N)C3)s2)c1	KDM5B inhibitor 25.1µM
Cc1nnc([C@@H]2CC(F)(F)CN2C(=O)c2cccc3[nH]ccc23)o1	KDM5B inhibitor 28µM
CC(=O)N1CCN(CCn2nc3n(c2=O)CCCC3)CC1	none (no result: SNCA expr inh, SNCA viab count, KDM5B inhibitor)
Cc1nn(CC(=O)NCc2ccc(F)cc2F)c(=O)c2nc(-c3ccccc3)sc12	KDM5B inhibitor 32µM
Cc1noc(-c2cccc(OC3CN(C(=O)Nc4ccccc4)C3)c2)n1	SNCA expr inh inconclusive
COCCNC(=O)c1ccc2c(c1)N(C)C(CC(=O)N1CCCC1)CO2 (centres undefined)	KDM5B inhibitor 32µM
C[C@@H]1CN(c2nc(-c3ccccc3)no2)CC[C@@]1(O)C1CCC1	SNCA expr inh 14.1µM
Cc1cc(C(=O)N2CCCC(c3nc(C4CCOCC4)no3)C2)n(C)n1 (centres undefined)	none
O=C(CCc1nc2ccc(Cl)cc2[nH]1)N1CCc2nc3cc(-c4ccccc4)[nH]n3c(=O)c2C1	SNCA expr inh inconclusive, KDM5B inhibitor 22µM
Cc1cc(CNC(=O)c2cc(-c3ccco3)nc3c(Cl)cccc23)no1	KDM5B inhibitor 28µM
Cc1ccccc1CNC(=O)c1ccc(-c2ccc(S(=O)(=O)N3CCCC3)cc2)cc1	none (no result: SNCA expr inh, SNCA viab count, IP6K1 inhibitor)

Compound activity: PubChem, National Center for Advancing Translational Sciences (NCATS)
